# TDP1 cell CPT – qHTS for Inhibitors of human tyrosyl-DNA phosphodiesterase 1 (TDP1): qHTS in cells in presence of CPT | chicken DT40 Tdp1-/-;hTDP1 cells + 20 nM CPT, ATP luminescence, 48 h | Potency, µM (series often up to 46.2 µM), for inactives: at the top dose activity change, negative = growth inhibition, usual class: inhibitors | hit rate 12% among 420,000 | AID 686979, 2013; note: potency is the fitted concentration of half-maximal effect; nearly all actives have a fitted effect of over 55% in size
#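 Chicken DT40 Tdp1-/- cells complemented with human TDP1, 400 cells/well, exposed to compounds plus 20 nM camptothecin for at least 48 h at 37 C; viability read as ATP content by CellTiter-Glo luminescence.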
# IL-1B inflam inh – qHTS for Inhibitors of Inflammasome Signaling: IL-1-beta AlphaLISA Primary Screen | hit rate 4.7% among 360,000 | AID 743279, 2014 | THP-1 LPS/ATP IL-1B secretion, AlphaLISA, 16 h; stronger effect = lower value | activity change, % at 57.5 µM; in the data active = activity change below about -50%; inconclusive = mostly about -30% to -49%
#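 Secreted IL-1B measured by AlphaLISA bead assay after 16 h compound exposure of THP-1 cells; compounds (final up to 57.5 uM) added 1 h before LPS (250 ng/mL) and ATP (1.25 mM) stimulation; lower signal means less secretion.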
# HT1080-NT tox – qHTS for induction of synthetic lethality in tumor cells producing 2HG: qHTS for the HT-1080-NT fibrosarcoma cell line. Potency, µM (top dose mostly 46.1 µM), inactives show top-dose activity, negative = less viability, actives largely listed as cytotoxic. HT-1080-NT fibrosarcoma viability, CellTiter-Glo ATP luminescence, 48 h. hit rate 1.6% among 360,000;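 note: NT is the 2HG producing partner of a matched IDH1 knockdown line; potency is the fitted concentration of half-maximal effect; 0% = DMSO-treated cells and -100% = media-only wells without cells; nearly all actives have a fitted effect of over 55% in size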
#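 Fibrosarcoma NT cells, 750 per well in 5% FBS RPMI, were exposed to compound for 48 hours. Viability: CellTiter-Glo luminescence.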
# HT1080 IDH1KD tx – qHTS for induction of synthetic lethality in tumor cells producing 2HG: qHTS for the HT-1080-IDH1KD cell line. HT-1080 IDH1 knockdown viability, ATP luminescence, 48 h. Potency, µM (doses to about 46.1 µM), for the others: at the highest dose activity, negative = toxicity, actives largely listed as cytotoxic. hit rate 2% among 360,000. AID 686971, 2013;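 note: potency is the fitted concentration of half-maximal effect; 0% = DMSO wells and -100% = cell-free medium wells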
#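 After a 2 h attachment period, IDH1KD HT-1080 cells took pin-transferred compound for 48 h at 37 °C; ATP-based luminescence after 10 min room-temperature reagent incubation reported viability.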
# DT40 TDP1 no CPT – qHTS for Inhibitors of human tyrosyl-DNA phosphodiesterase 1 (TDP1): qHTS in cells in absence of CPT; DT40 Tdp1-/- hTDP1 cells, no CPT, ATP luminescence, 48 h; Potency, µM (highest dose often 46.2 µM), for the others: at the top dose activity change, negative = growth inhibition, hits mostly inhibitors; hit rate 15% among 420,000; AID 686978, 2013; note: potency is the fitted concentration of half-maximal effect; nearly all actives have a fitted effect of over 55% in size
#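 Chicken DT40 Tdp1-/- cells stably complemented with human TDP1 were seeded at 400 cells/well with DMSO in place of 20 nM camptothecin. After compound pinning, cells grew at least 48 hr at 37 °C; viability read by CellTiter-Glo luminescence.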
# * hit, by the source's call; ? = inconclusive; nt = no result given; ! = not active in a repeat; [ ] = remark or other dose. This is a sample that favours compounds with a hit; in the whole collection about 19% have one here. Unless noted, calls come from the whole dose curve; as a rule, active = well fitted curve in the direction sought with a large enough effect; inconclusive = small, poorly fitted or top-dose-only effect, or another doubt; inactive = no such curve, though single readings can be large; an effect the other way counts as inactive or inconclusive. Unless noted, % is set by controls: 0 for no effect and ±100 for the full control effect.
SMILES,TDP1 cell CPT,IL-1B inflam inh,HT1080-NT tox,HT1080 IDH1KD tx,DT40 TDP1 no CPT
CCOC(=O)c1cc(-c2ccccc2)n(CCCC(=O)Nc2cccc(C)c2)c1C,16µM*,nt,nt,nt,16µM*
CCC[n+]1c(C)sc2c(OC)ccc(OC)c21,?,-24,0%,0%,?
COc1ccccc1NS(=O)(=O)c1cc(N/C(=N\S(=O)(=O)c2ccccc2)c2ccc(F)cc2)ccc1Cl,18µM*,-8,-2%,-19%,nt
CC(C)(C)c1ccc(-n2ncc3c2CCCC3NC(=O)CCCn2cncn2)cc1 (stereo not drawn),13µM*,-12,0%,-22%,?
CCCNC(=O)C1CCN(S(=O)(=O)c2c(C)noc2/C=C\c2ccc(OC)cc2)CC1,-15%,5,15%,14%,-19%
COc1ccc(F)cc1-c1cc(NC=O)c2ncc(-c3cc(OC)c(OC)c(OC)c3)n2c1,2.3µM*,121,?,?,3.3µM*
CCc1ccccc1NC(=O)CSc1nc2n[nH]c(C)c2c(=N)n1-c1cccc(OC)c1,16µM*,-6,-29%,?,23µM*
CC(C)CN1CCC(=O)N([C@H](COc2ccccc2)Cc2ccccc2)CC1,23µM*,-8,-1%,-1%,11µM*
CC(c1ccccc1)N1CCC(CNC(=S)Nc2cccc(Cl)c2)C1 (stereo not drawn),?,-80*,18µM*,18µM*,?
Cc1ccc(CCNc2nc3ccccc3c3nc(-c4cccnc4)nn23)cc1,-23%,nt,nt,nt,?
CC1COc2c3ccccc3nn21 (stereo not drawn),-5%,2,17%,8%,1%
CC(NC(=O)c1ccc(OC2CCN(Cc3ccccn3)CC2)cc1)c1ccccc1 (stereo not drawn),?,-17,-1%,-10%,18µM*
Cc1cc(Oc2nc3ccccn3c(=O)c2/C=C(\C#N)C(=O)NC2CCS(=O)(=O)C2)ccc1Cl (stereo not drawn),-25%,-11,?,?,16µM*
O=C(CSc1nc2cc3ccccc3cc2[nH]1)Nc1ccc(F)cc1,?,-4,?,?,23µM*
COc1ccc(NC(=O)Cn2c(-c3ccc(F)cc3)cc(C(C)=O)c2C)c(OC)c1,0%,nt,nt,nt,-18%
CCOC(=O)C1CCN(c2nc3c(C)cccn3c(=O)c2/C=C(\C#N)S(=O)(=O)c2ccccc2)CC1,-20%,-14,-11%,-8%,?
CC(NC(=O)C12CC3CC(CC(C3)C1)C2)C(=O)N/N=C/C1=C(N2CCOCC2)C(=C\c2ccccc2)/CC1 (stereo not drawn),?,-23,-15%,?,21µM*
CC(C)Cn1c(N)c(C(=O)COC(=O)/C=C/c2cccs2)c(=O)n(C)c1=O,?,-4,?,-13%,16µM*
C[C@H](NS(=O)(=O)OCC(Cl)(Cl)Cl)C1CC1c1ccccc1 (stereo partly drawn),-20%,1,-3%,-3%,-23%
C[C@H]1CCCCO[C@H](CN(C)Cc2ccccc2)[C@@H](C)CN([C@@H](C)CO)C(=O)c2cc(NC(=O)CCC(F)(F)F)ccc2O1,?,0,-4%,0%,?
Cc1ccc(C)c(OCCCN2CCNCC2)c1,-8%,-7,2%,2%,1%
C[C@]12CC[C@@H]3c4ccc(OC(=O)c5ccccc5)cc4CC[C@H]3[C@@H]1CC[C@@H]2O,15µM*!,17,-1%,0%,13µM*!
CCOc1ccc(N2CC(C(=O)Nc3ccccc3C(=O)NC3CC3)CC2=O)cc1 (stereo not drawn),6%,3,3%,8%,1%
O=C(COC(=O)c1ccc([N+](=O)[O-])o1)NC1CCCc2ccccc21 (stereo not drawn),-21%,0,0%,-2%,-10%
Cc1oc(-c2cccc(Cl)c2)nc1CN1CCC(C(=O)N2CCN(c3ccccn3)CC2)CC1,23µM*,10,-1%,-2%,18µM*
SMILES,TDP1 cell CPT,IL-1B inflam inh,HT1080-NT tox,HT1080 IDH1KD tx,DT40 TDP1 no CPT
CCC1(C)CC2(CCCN(CCC(=O)c3ccccc3)C2)CCO1 (stereo not drawn),3.7µM*,1,3%,5%,3.3µM*
CCOc1ccc(CNC(=O)c2oc3c(c2C)-c2nn(Cc4cccc(Cl)c4)cc2CC3)cc1,18µM*,nt,nt,nt,16µM*
COc1ccc(N(C(=O)CNC(=O)c2cccs2)C(C(=O)NCC2CCCO2)c2ccccc2)cc1OC (stereo not drawn),3%,-5,6%,6%,?
O=C(Nc1nc(-c2ccccn2)cs1)c1ccco1,5.2µM*,74,?,-23%,1.6µM*
O=C1c2ccccc2C(=O)c2c(NCc3cccnc3)cccc21,?,-12,20%,16%,?
O=C(Nc1ccc(Nc2ccccc2)cc1)c1ccc(Cl)cc1,18µM*,-62*,-8%,-25%,13µM*
CCOc1ccc2oc(C(=O)N(CC)CC(=O)Nc3c(F)cccc3F)c(C)c2c1,-15%,-1,0%,-11%,?
COc1ccc(CNC(=O)CCC(=O)Nc2nnc(CC(C)C)s2)cc1,1%,22,-5%,3%,-21%
CCC1=Nc2cc(C(=O)NCc3ccccc3Cl)ccc2Sc2ccc(C)cc21,5.2µM*,nt,nt,nt,3.3µM*
O=C1NC[C@H](CCCCN2C[C@H](Cc3ccc(O)cc3)N(Cc3ccccc3)C(=O)C2=O)N(CCc2ccc(O)cc2)C1=O,-7%,3,19%,?,-9%
C=CCSC1=Nc2cc(OC)c(OC)cc2C2=NC(=O)CN12,?,3,2%,-1%,10µM*
Cc1sc(NC(=O)c2ccco2)c(C(c2ccc(F)cc2)N2CCN(C)CC2)c1C (stereo not drawn),?,-71*,?,?,?
COc1cc(/C=N/NC(=O)c2cc(-c3ccccc3)sc2N)cc(OC)c1OC,16µM*,-72*,?,?,16µM*
Cc1cc(C)c2ccc(NN)nc2c1O,?,61,-23%,?,18µM*
O=C(C1=C(O)C(=O)N(CC2CCCO2)C1c1ccccc1F)c1ccco1 (stereo not drawn),1%,-94*,15%,9%,-26%
C[n+]1nc(Nc2ccccc2)sc1-c1ccc(O)cc1,?,-15,?,3%,-29%
CCN(CC)CCNC(=O)C1CCN(c2nn3cc(-c4ccc(F)cc4)nc3s2)CC1,5.2µM*,nt,nt,nt,3.3µM*
O=c1[nH]snc1N1CCOCC1,-14%,6,17%,16%,-26%
Cc1ccc(C(C)C)c(OCCN)c1,-29%,-11,-7%,2%,?
CNc1oc(-c2ccccc2F)nc1S(=O)(=O)c1ccc(C)cc1,-3%,-7,-1%,2%,-18%
NS(=O)(=O)c1ccc(N2N=C(c3ccccc3)CC2c2ccc(F)cc2)cc1 (stereo not drawn),?,-61*,-4%,-20%,?

# Screens as filed in PubChem BioAssay.
